Data: PubChem BioAssay (NCATS)
Values joined by “and” are separate entries in the source; they are usually repeats but may differ in a detail not shown here. Identical values can stand only once. Inconclusive results are not listed. Active and inactive are the calls of the source. Calls come from the whole dose curve; as a rule, active = well fitted curve in the direction sought with a large enough effect; inconclusive = small, poorly fitted or top-dose-only effect, or another doubt; inactive = no such curve, though single readings can be large; an effect the other way counts as inactive or inconclusive.

Experiments:
[1] = target: Cellular tumor antigen p53 (Homo sapiens) (UniProt P04637); assay: Primary qHTS for small molecule compounds that upregulate eGFP-tagged delta133p53alpha (in N-terminal) cells. (AID 2060322); settings: NCI-H358 eGFP-delta133p53alpha fluorescence, 24 h; activation: hits give high values; note: nearly all actives have a fitted effect of over 75% in size; note: potency is the fitted concentration of half-maximal effect;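 for activation: series mostly up to about 56 µM; 0% = DMSO vehicle and 100% = reference activator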
Cellular tumor antigen p53 (Homo sapiens), sequence (P04637 whole entry, looked up): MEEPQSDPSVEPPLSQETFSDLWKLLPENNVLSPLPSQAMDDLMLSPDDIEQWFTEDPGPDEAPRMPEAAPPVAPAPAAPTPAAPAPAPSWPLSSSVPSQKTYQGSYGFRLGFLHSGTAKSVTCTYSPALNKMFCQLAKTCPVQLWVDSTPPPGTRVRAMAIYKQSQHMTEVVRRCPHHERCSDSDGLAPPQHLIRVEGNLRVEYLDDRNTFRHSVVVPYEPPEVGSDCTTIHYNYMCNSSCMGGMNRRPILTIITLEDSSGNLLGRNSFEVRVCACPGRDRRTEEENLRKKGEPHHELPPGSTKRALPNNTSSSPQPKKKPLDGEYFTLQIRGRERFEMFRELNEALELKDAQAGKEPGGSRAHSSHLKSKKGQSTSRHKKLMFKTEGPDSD
Outline: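 NCI-H358 cells pre-induced 24 h with 10 ng/ml doxycycline to express N-terminal eGFP-delta133p53alpha, then dosed 24 h at 37C without doxycycline; fixed, Hoechst-stained, GFP intensity by laser scanning cytometry, normalized to DMSO (0%) and 57.5 uM 5-azacytidine (100%).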

[2] = target: Aldehyde dehydrogenase, mitochondrial (Homo sapiens) (UniProt P05091); assay: qHTS for Inhibitors of the Aldehyde Dehydrogenase Family (ALDH2) Primary screen (AID 2061308);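 note: plate controls were vehicle for no effect and reference inhibitor for full effect; nearly all actives have a fitted effect of over 55% in size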
[3] = target: Retinaldehyde dehydrogenase 3 (Homo sapiens) (UniProt P47895); assay: qHTS for Inhibitors of the Aldehyde Dehydrogenase Family (ALDH1A3) Validation screen (AID 2061312); note: % is set by controls: 0 for no effect and ±100 for the full control effect; nearly all actives have a fitted effect of over 45% in size
[4] = target: Retinaldehyde dehydrogenase 3 (Homo sapiens) (UniProt P47895); assay: qHTS for Inhibitors of the Aldehyde Dehydrogenase Family (ALDH1A3) Primary screen (AID 2061315);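 note: plate controls were DMSO vehicle for no effect and reference inhibitor for full effect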
[5] = BET inhibitor-based combinations targeting novel dependencies in MECOM-rearranged (r) AML: SET-2 cell line (AID 2202231); settings: SET-2 AML cells viability, CellTiter-Glo luminescence, 48 h; viability: hits give low values, concentration not given here; note: nearly all actives have a fitted effect of over 35% in size; note: potency is the fitted concentration of half-maximal effect;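 for viability: plate controls were DMSO treated cells for no effect and wells without cells for full effect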
Outline: (§1)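 AML cell lines seeded at 500 cells/well, treated with 11-point dose curves for 48 h. Viability by CellTiter-Glo luminescence, normalised to DMSO and empty wells; activity expressed as AUC and per-cell-line Z-transformed AUC.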

[6] = BET inhibitor-based combinations targeting novel dependencies in MECOM-rearranged (r) AML: OCI-AML3 cell line (AID 2202232); settings: Potency: OCI-AML3 viability; note: nearly all actives have a fitted effect of over 35% in size; note: potency is the fitted concentration of half-maximal effect;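 for viability (% of control): series mostly up to about 46 µM; plate controls were DMSO vehicle wells for no effect and wells without cells for full effect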
Outline: as §1

[7] = BET inhibitor-based combinations targeting novel dependencies in MECOM-rearranged (r) AML: HNT-34 cell line (AID 2202234); note: nearly all actives have a fitted effect of over 35% in size; note: potency is the fitted concentration of half-maximal effect;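 for viability (% of control): plate controls were vehicle wells for no effect and cell-free wells for full effect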
Outline: (§2)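 Cells at 500/well were exposed for 48 hr to MIPE v5.0 drugs as 11-point dose curves. Viability was read by CellTiter-Glo luminescence and normalized to DMSO and empty-well controls. Activity was expressed as AUC and per-cell-line Z-AUC.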

[8] = BET inhibitor-based combinations targeting novel dependencies in MECOM-rearranged (r) AML: UCSD-AML1 cell line (AID 2202235); note: nearly all actives have a fitted effect of over 40% in size; note: potency is the fitted concentration of half-maximal effect;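 for viability (% of control): series mostly up to about 46 µM; plate controls were DMSO vehicle wells for no effect and blank wells for full effect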
Outline: as §2

[9] = BET inhibitor-based combinations targeting novel dependencies in MECOM-rearranged (r) AML: AML-191 cell line (AID 2202236; note: nearly all actives have a fitted effect of over 35% in size; note: potency is the fitted concentration of half-maximal effect;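 for viability (% of control): plate controls were vehicle wells for no effect and wells without cells for full effect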)
Outline: as §1

[10] = BET inhibitor-based combinations targeting novel dependencies in MECOM-rearranged (r) AML: AML-194 cell line (AID 2202237; note: nearly all actives have a fitted effect of over 40% in size; note: potency is the fitted concentration of half-maximal effect;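 for viability (% of control): plate controls were vehicle wells for no effect and wells without cells for full effect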)
Outline: as §1

[11] = BET inhibitor-based combinations targeting novel dependencies in MECOM-rearranged (r) AML: MV-4-11 cell line (AID 2202233); note: nearly all actives have a fitted effect of over 45% in size; note: potency is the fitted concentration of half-maximal effect
Outline: as §2

CC(=O)c1cnc2ccc(-c3cc(Cl)c(O)c(Cl)c3)nc2c1NC1CCC(CN(C)C)CC1 (stereo not drawn)
active: Potency [1] 153 nM and 195 nM | Potency [5] 0.0605 µM | Potency [6] 0.121 µM | Potency [7] 0.0481 µM | Potency [8] 0.027 µM | Potency [9] 0.0481 µM | Potency [10] 0.0605 µM
inactive: activity change, negative = inhibition [2] 21.4% [at 11.2 µM] | activity change, negative = inhibition [3] 24.3% [at 20.1 µM] | activity change, negative = inhibition [4] 9.88% [at 11.2 µM]

CC(C)c1cc(C(=O)N2Cc3ccc(CN4CCN(C)CC4)cc3C2)c(O)cc1O
active: Potency [5] 0.263 µM | Potency [6] 0.296 µM | Potency [7] 0.209 µM | Potency [8] 0.263 µM
inactive: activation [1] -13.4% | Potency [2] | Potency [3] | Potency [4]

COc1ccc2nc3n[nH]c(C)c3c(NCCOCCO)c2c1
inactive: activation [1] 6.21% | Potency [2] | Potency [3] | Potency [4] | viability [5] 97% | Potency [6] | Potency [11] | Potency [7] | Potency [9] | Potency [10]

CCN(CCO)CCCC(C)Nc1ccnc2cc(Cl)ccc12 (stereo not drawn)
inactive: activation [1] 3.35% and 25.7% and 0.955% | activity change, negative = inhibition [2] 2.52% [at 5.59 µM] | activity change, negative = inhibition [3] 6.92% [at 9.14 µM] | activity change, negative = inhibition [4] 5.26% [at 5.59 µM] | viability [5] 104% | viability (% of control) [6] 48.6% [at 5.12 µM] | viability (% of control) [8] 97.7% [at 5.12 µM] | viability (% of control) [9] 74.5% [at 5.12 µM] | viability (% of control) [10] 88% [at 5.12 µM]

COc1cccc(-c2cc(F)ccc2C2Cc3nc(N)nc(C)c3C(=O)N2)n1 (stereo not drawn)
active: Potency [5] 0.0742 µM | Potency [6] 0.0661 µM | Potency [11] 0.0417 µM | Potency [8] 0.105 µM | Potency [10] 0.0934 µM
inactive: activation [1] 2.86% | Potency [2] | Potency [3] | Potency [4]

Cc1cc(-c2ncc(CC(=O)Nc3ccc(-c4cnccn4)cn3)cc2C)ccn1
inactive: activation [1] -9.46% and -6.68% | Potency [2] | Potency [3] | Potency [4]
active: Potency [5] 11.8 µM | Potency [6] 8.33 µM | Potency [11] 8.33 µM | Potency [8] 26.3 µM

CNC(=O)c1ccc(N2C(=S)N(c3cnc(C#N)c(C(F)(F)F)c3)C(=O)C23CCC3)cc1F
inactive: activation [1] -16.4% and 8.59% | Potency [2] | Potency [3] | Potency [4] | viability [5] 98% | Potency [11] | Potency [7] | Potency [8] | Potency [9] | Potency [10]

CC1COC2(CCN(c3nc(=O)c4cc(C(F)(F)F)cc([N+](=O)[O-])c4s3)CC2)O1 (stereo not drawn)
inactive: activation [1] -5.81% and -10.5% | Potency [2] | Potency [3] | Potency [4] | viability [5] 104% | Potency [11] | Potency [7] | Potency [8] | Potency [9] | Potency [10]

CCC(CC)C(c1ccc(Nc2nc3ccccc3s2)cc1)n1cncn1 (stereo not drawn)
active: Potency [5] 20.9 µM | Potency [6] 11.8 µM | Potency [9] 16.6 µM
inactive: activation [1] 17.2% | Potency [2] | Potency [3] | Potency [4] | Potency [8]

O=C(O)CC1CCC(c2ccc(-c3ccc(Nc4ccc(C(F)(F)F)nc4)cn3)cc2)CC1 (stereo not drawn)
inactive: activation [1] -9.55% | Potency [2] | Potency [3] | Potency [4] | viability [5] 114% | Potency [6] | Potency [11] | Potency [8] | Potency [9] | Potency [10]

Cc1[nH]c(/C=C2\C(=O)Nc3ccc(S(=O)(=O)N(C)c4cccc(Cl)c4)cc32)c(C)c1C(=O)N1CCN(C)CC1
active: Potency [5] 20.9 µM | Potency [6] 10.5 µM | Potency [7] 16.6 µM | Potency [9] 7.42 µM | Potency [10] 7.42 µM
inactive: activation [1] -19.1% | Potency [2] | Potency [3] | Potency [4]

Cc1cc(C(=O)N2CCN(c3cccc(Cl)c3)CC2)n(-c2ccccc2)n1
inactive: activation [1] -1.43% | Potency [2] | Potency [3] | Potency [4]
active: Potency [5] 9.34 µM | Potency [6] 4.17 µM | Potency [11] 3.72 µM | Potency [9] 2.09 µM | Potency [10] 2.63 µM

NCC(=O)Nc1ccc(-n2nc(C(F)(F)F)cc2-c2ccc3c(ccc4ccccc43)c2)cc1
active: Potency [5] 11.8 µM | Potency [6] 18.6 µM | Potency [11] 4.68 µM | Potency [9] 16.6 µM
inactive: activation [1] -7.41% | Potency [2] | Potency [3] | Potency [4] | Potency [8]

NC(=O)c1cccc2cn(-c3ccc([C@@H]4CCCNC4)cc3)nc12
active: Potency [5] 14.8 µM | Potency [11] 4.17 µM
inactive: activation [1] 20.3% and 6.68% | Potency [2] | Potency [3] | Potency [4]

COc1ccc(N(C)c2nc(C)nc3ccccc23)cc1
inactive: activation [1] 0.477% | Potency [2] | Potency [3] | Potency [4]
active: Potency [5] 0.0118 µM | Potency [6] 0.0093 µM | Potency [8] 0.0118 µM | Potency [9] 0.0093 µM | Potency [10] 0.0105 µM

CNC(=O)c1ccc(-c2cnc3ncc(Cc4ccc5ncccc5c4)n3n2)cc1F
inactive: activation [1] -4.61% and -7.16% | Potency [2] | Potency [3] | Potency [4] | viability [5] 95.9% | Potency [6] | Potency [8] | Potency [10]
active: Potency [7] 18.6 µM
